Compound activity as filed in PubChem.
Most compounds without a hit are left out; they make up all but 0.58% or so of the library.
CatB block – inhibitors of human cathepsin B; purified cathepsin B, fluorogenic substrate, fluorescence; inhibition, %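 (tested at 10 µM)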; actives 0.1% (n = 63,000); in the data active = inhibition above about 21%
CatS block – human cathepsin S inhibition | P25774 | recombinant cathepsin S, AMC dipeptide fluorescence, pooled mixtures | inhibition, %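 (tested at 5 µM per compound within 10-compound mixtures)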 | actives 0.06% (n = 62,000) | AID 501; in the data active = inhibition above about 32%, passing the limit was not always enough
Cathepsin G inh – cathepsin G (human) inhibition. AID 581. purified enzyme, AMC-tetrapeptide fluorescence, pooled mixtures. inhibition, % at 5 µM (by protocol). P08311. actives 0.2% (n = 62,000);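 active = inhibition above 20% in each of the two mixture wells holding the compound; inactive = inhibition of 20% or less in either well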
CatL inh – inhibitors of human cathepsin L. purified cathepsin L, fluorogenic substrate, fluorescence. inhibition, %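 (tested at 10 µM)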. actives 0.17% (n = 58,000); in the data active = inhibition above about 45%
CatB mixtures – human cathepsin B inhibition by mixtures. actives 0.06% (n = 62,000). AID 488. Purified cathepsin B, AMC dipeptide fluorescence, compound mixtures. inhibition, %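 (ten-compound pools at 5 µM per compound and 50 µM total)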. P07858; in the data active = inhibition above about 22%, passing the limit was not always enough
C1s inh – human complement C1s inhibition; actives 0.16% (n = 62,000); mean inhibition % of two 10-compound mixtures (stronger effect = higher value), % at 5 µM (by protocol); purified C1s, fluorogenic AMC substrate, pooled mixtures; P09871;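 active = inhibition above 20% in each of the two 10-compound mixture wells holding the compound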
Hits are given with their value; - = inactive.

SMILES	CatB block	CatS block	Cathepsin G inh	CatL inh	CatB mixtures	C1s inh
CC1CN=C(Nc2cccc3ccccc23)S1 (stereo unspecified)	-	-	-	-	-	35.1
CN(C)C(=O)CSc1nnc([C@@H](N)Cc2ccccc2)o1	-	-	-	103.2	-	-
CCC(=NCc1ccc2c(c1)OCO2)c1c(O)n(C2CCCCC2)c(=O)[nH]c1=O	-	-	-	-	-	-
Cn1ncnc2c(=O)n(C)c(=O)nc1-2	83.0	70.3	-	85.4	79.6	-
CCOC(=O)c1c(C)c(P(=S)(N2CCOCC2)N2CCOCC2)n(C)c1C	-	-	-	-	-	-
CC1=CC(=C2C(=O)NC(=O)NC2=O)C=C(C(F)(F)F)N1C(C)C	-	-	-	-	-	-
